Test results published in ChEMBL document CHEMBL3988442, “University of Dundee, Small-Polar-MMV Screening Library” (2021).
Screen size: about 69,000 compounds; about 1,000 (1.4%) showed an effect of 50% or more. Only a selection was taken, and strong results are over-represented in it overall.

Tested on: Leishmania donovani
Test: Leishmania intramacrophage assay
Format: functional, organism-based
Parameters: scale not given: in the data most compounds retested in dose-response had high values

OCc1ccc(-c2nccn2CCc2nc3c(s2)CCCC3)o1
Percent Effect (30.3 µM, […]): -3.192%

O=C(NCCc1ccn(-c2ccc(F)cc2)n1)C1CCCOC1 (centres undefined)
Percent Effect (30.3 µM, […]): 11.22%

CCN(CC)C(=O)NC(C)c1ccc(Oc2cccnc2)c(F)c1 (centres undefined)
Percent Effect (30.3 µM, […]): -9.456%

CC(NC(=O)CN(C)C(C)C)c1ccc(Oc2cccnc2)c(F)c1 (centres undefined)
Percent Effect (30.3 µM, […]): 51.39%

CC(NC(=O)N(C)C1CC1)c1ccc(Oc2cccnc2)c(F)c1 (centres undefined)
Percent Effect (30.3 µM, […]): 4.744%

C=C(C)COc1cccc(C(=O)N(CC)Cc2noc(C)n2)c1
Percent Effect (30.3 µM, […]): 17.93%

Cc1nc[nH]c1CN(Cc1ccccc1)C1CC(C)(C)NC(C)(C)C1.O=C(O)CC(O)(CC(=O)O)C(=O)O
Percent Effect (30.3 µM, […]): 45.23%

Cc1nc[nH]c1CN(Cc1ccccc1F)C1CC(C)(C)NC(C)(C)C1.O=C(O)CC(O)(CC(=O)O)C(=O)O
Percent Effect (30.3 µM, […]): 53.75%

Cc1cc2c(N)nc(=O)n(CC(=O)Nc3ccccc3)c2s1
Percent Effect (30.3 µM, […]): 6.295%

Cc1cc2c(N)nc(=O)n(CC(=O)Nc3cccc(Cl)c3)c2s1
Percent Effect (30.3 µM, […]): 52.64%

COc1cccc(NC(=O)Cn2c(=O)nc(N)c3cc(C)sc32)c1
Percent Effect (30.3 µM, […]): 12.79%

Cc1nc(CN2CCN(C(=O)NC(C)Cn3ccnc3)CC2)cs1 (centres undefined)
Percent Effect (30 µM): 14.72%

CNC(=O)C1CCN(CC(=O)Nc2cc(C(C)C)no2)CC1
Percent Effect (30 µM): 21.46%

CS(=O)(=O)NCc1noc2c1CN(C(=O)C1CCC1)CC2
Percent Effect (30.3 µM, […]): 11.5%

CCN1CC(CN(C)Cc2nc(-c3ccc(C)o3)oc2C)CC1=O (centres undefined)
Percent Effect (30.3 µM, […]): 59.94%

CCN1CC(CN(C)Cc2nc(-c3ccoc3)oc2C)CC1=O (centres undefined)
Percent Effect (30.3 µM, […]): -10.15%

CCN1CC(CN(C)Cc2nc(-c3ccc(F)cc3)oc2C)CC1=O (centres undefined)
Percent Effect (30.3 µM, […]): 13.51%

CN(C)C(=O)C1(c2cnccn2)CCCN1C(=O)Cc1ccsc1 (centres undefined)
Percent Effect (30.3 µM, […]): 25.36%

CCn1c(C)nc2cc(NC(=O)CC3CCN(S(C)(=O)=O)CC3)ccc21
Percent Effect (30.3 µM, […]): 32.47%

CNC(=O)c1ncn2c1CN(CCC(C)C)S(=O)(=O)c1ccccc1-2
Percent Effect (30.3 µM, […]): 54.17%

CC(C)CCN1Cc2c(C(=O)O)ncn2-c2ccccc2S1(=O)=O
Percent Effect (30 µM, 30.03 µM): -20.47%

CCN1Cc2c(C(=O)NC)ncn2-c2ccccc2S1(=O)=O
Percent Effect (30.3 µM, […]): 2.291%

COc1ccc(CNC(=O)c2ccoc2CN2CCNC(=O)C2)cc1
Percent Effect (30.3 µM, […]): -8.396%

CC(C)N(C)Cc1cn2c(n1)CN(C(=O)c1ccc[nH]1)CC2
Percent Effect (30.3 µM, […]): 13.65%

Cc1cc(-c2cnc(C(C)C)nc2CN(C)C(=O)c2ccccn2)on1
Percent Effect (30.3 µM, […]): 10.54%

CC(C)N(C)CCCNC(=O)c1cnn(C(C)(C)C)c1C(F)(F)F
Percent Effect (30.3 µM, […]): 10.25%

OC1(CN2CCC(Oc3cccc(C(F)(F)F)c3)CC2)CNCCOC1 (centres undefined)
Percent Effect (30.3 µM, […]): 78.32%

FC(F)(F)c1cccc(OC2CCN(Cc3ccccn3)CC2)c1
Percent Effect (30.3 µM, […]): -24.32%

FC(F)(F)c1cccc(OC2CCN(Cc3ncc[nH]3)CC2)c1
Percent Effect (30.3 µM, […]): 17.17%

OC1(CNCCN2CCc3ccccc32)CNCCOC1 (centres undefined)
Percent Effect (30.3 µM, […]): 12.43%

OC1(CN2CCCC2)COCCN(c2cc(C(F)(F)F)ccn2)C1 (centres undefined)
Percent Effect (30.3 µM, […]): 29.85%

CC(N)C(=O)N1CCC(Oc2cccc(C(F)(F)F)c2)CC1 (centres undefined)
Percent Effect (30.3 µM, […]): 75.62%

OC1(CN2CCC(Oc3cccnc3)CC2)CNCCOC1 (centres undefined)
Percent Effect (30.3 µM, […]): -1.613%

OC1(CN2CCN(c3cccc(C(F)(F)F)c3)CC2)CNCCOC1 (centres undefined)
Percent Effect (30.3 µM, […]): 51.12%

FC(F)(F)c1cccc(OC2CCN(Cc3c[nH]cn3)CC2)c1
Percent Effect (30.3 µM, […]): 0.2013%

OC1(CN2CCC(Oc3cccc(C(F)(F)F)c3)CC2)CCNC1 (centres undefined)
Percent Effect (30.3 µM, […]): 100.3%

O=C(c1ccncc1)N1CCC(Oc2cccc(C(F)(F)F)c2)CC1
Percent Effect (30.3 µM, […]): 7.291%

Nc1cc(C(=O)N2CCC(Oc3cccc(C(F)(F)F)c3)CC2)ccn1
Percent Effect (30.3 µM, […]): 3.315%

CCC[C@H]1CN(S(C)(=O)=O)C[C@@H]1NC(=O)CCCn1ccnc1
Percent Effect (30.3 µM, […]): -3.317%

CC(C)CCN(C)C(=O)c1cc(CN2CCC(O)CC2)on1
Percent Effect (30.3 µM, […]): 25.01%

O=C(CS(=O)(=O)Cc1nnnn1C1CC1)NCC1CC1
Percent Effect (30.3 µM, […]): 7.259%

Cc1ccc2cccc(C(=O)NCC3CCN(C(C)C)C3)c2n1 (centres undefined)
Percent Effect (30.3 µM, […]): 6.487%

Cc1cccc(CN2CCC3(CCN(c4ccccn4)C3)C2=O)c1.O=C(O)C(F)(F)F (centres undefined)
Percent Effect (30 µM, 30.03 µM): 41.53%

CC1=N[C@@]2(CC[C@@H]3CN(Cc4ccccc4F)C[C@@H]32)C(=O)N1CC1CC1.O=C(O)C(F)(F)F
Percent Effect (30 µM, 30.03 µM): 16.75%

CN1CCN(C)c2cc(NC(=O)c3cc[nH]n3)ccc2C1
Percent Effect (30.3 µM, […]): 24.5%

COc1ccc(OC)c(C2CCN(C(=O)CCc3n[nH]c(N)n3)C2)c1 (centres undefined)
Percent Effect (30.3 µM, […]): 25.04%

NC(=O)CCSCc1cc(Br)cc2cccnc12
Percent Effect (30.3 µM, […]): 18.7%

NC(=O)NC(=O)CCSCc1cc(F)cc2cccnc12
Percent Effect (30.3 µM, […]): 50.58%

CNC(=O)NC(=O)CCSCc1cc(F)cc2cccnc12
Percent Effect (30.3 µM, […]): 2.728%

CC(C)CN1C[C@H]2CCN(C(=O)NC3CCCC3)CC[C@H]2S1(=O)=O
Percent Effect (30.3 µM, […]): 5.795%

Cc1noc(CCCC(=O)N2CCNC(=O)C2)n1
Percent Effect (30.3 µM, […]): 12.24%

COCC(=O)NCc1cc(=O)n2c(n1)CN(C)CCC2.O=C(O)C(F)(F)F
Percent Effect (30.3 µM, […]): 39.76%

COCC(=O)NCc1cc(=O)n2c(n1)CN(CC1CC1)CCC2.O=C(O)C(F)(F)F
Percent Effect (30.3 µM, […]): 0.4082%

COCC(=O)NCc1cc(=O)n2c(n1)CN(Cc1ccoc1)CCC2
Percent Effect (30.3 µM, […]): 10.68%

COCC(=O)NCc1cc(=O)n2c(n1)CN(Cc1ccsc1)CCC2
Percent Effect (30 µM, 30.03 µM): 13.56%

COCC(=O)NCc1cc(=O)n2c(n1)CN(Cc1ccncc1)CCC2
Percent Effect (30.3 µM, […]): 55.54%

COCCN1CCCn2c(nc(CNC(=O)COC)cc2=O)C1.O=C(O)C(F)(F)F
Percent Effect (30.3 µM, […]): 69.63%

COc1ccccc1CNC(=O)c1[nH]ncc1Cl
Percent Effect (30.3 µM, […]): -12.27%

COc1ccc(CNC[C@@]2(COc3cccnc3)C[C@@H](O)[C@@H](O)C2)cc1.Cl
Percent Effect (30.3 µM, […]): 14.18%

Cc1nc2ccnn2c(C)c1CCC(=O)N1CCN2CCCCC2C1 (centres undefined)
Percent Effect (30 µM): 11.28%

O=C(C1CCCCC1)N1CCCC([C@@H]2C[C@H](C(F)F)n3ncnc3N2)C1 (some centres undefined)
Percent Effect (30.3 µM, […]): 0.241%

Cc1nc(N(C)CCCc2nccn2C)c2c(C)nn(C)c2n1
Percent Effect (30.3 µM, […]): 1.733%

Cc1ccc(CN2CC[C@H]3[C@H](CC(Cn4cccn4)N3C)C2)s1.O=C(O)C(F)(F)F.O=C(O)C(F)(F)F.O=C(O)C(F)(F)F (some centres undefined)
Percent Effect (30.3 µM, […]): -11.42%

CN1CC[C@H](N(Cc2ccccc2)Cc2ccccc2)C[C@H](O)C1
Percent Effect (30.3 µM, […]): 94.14%

CN1CC[C@H](N(C)Cc2ccccc2)C[C@H](O)C1
Percent Effect (30.3 µM, […]): 20.46%

CN1CC[C@H](N(Cc2ccccc2)CC2CC2)C[C@H](O)C1
Percent Effect (30.3 µM, […]): 31.47%

CC(C)Sc1ncccc1C(=O)NCc1ccc(O)cc1
Percent Effect (30 µM): 14.96%

CCCS(=O)(=O)NCC(O)c1c(Cl)cccc1Cl (centres undefined)
Percent Effect (30.3 µM, […]): 7.191%

CCN(C)S(=O)(=O)NCC(O)c1c(Cl)cccc1Cl (centres undefined)
Percent Effect (30.3 µM, […]): 41.58%

CCN(CC)S(=O)(=O)NCC(O)c1c(Cl)cccc1Cl (centres undefined)
Percent Effect (30.3 µM, […]): 62.85%

CCCc1nc(CN2CCCC2Cn2cccn2)cs1 (centres undefined)
Percent Effect (30.3 µM, […]): 31.37%

CCN1CCC2(CC1)CC(CC(=O)N(C)C)c1ccc(F)cc12 (centres undefined)
Percent Effect (30.3 µM, […]): 64.47%

CN(C)C(=O)CC1CC2(CCN(CC3CC3)CC2)c2cc(F)ccc21.O=C(O)C(F)(F)F (centres undefined)
Percent Effect (30 µM, 30.03 µM): 16.14%

CCC(=O)N1CCC2(CC1)CC(CC(=O)N(C)C)c1ccc(F)cc12 (centres undefined)
Percent Effect (30.3 µM, […]): 35.94%

CCOc1ccc(CNCC(O)c2ccccc2)cc1Cl.Cl (centres undefined)
Percent Effect (30.3 µM, […]): 14.87%

CC(=O)Nc1ccc(CNCC(O)c2ccccc2)cc1 (centres undefined)
Percent Effect (30.3 µM, […]): -2.839%

CCc1ccc(CNC(=O)NC2CCCc3c2cnn3CCO)s1 (centres undefined)
Percent Effect (30.3 µM, […]): 21.53%

O=C(Cc1ccccn1)N1CCCC(c2nccn2CC2CCC2)C1 (centres undefined)
Percent Effect (30.3 µM, […]): -1.281%

CCOc1ccccc1OC1CCN(Cc2ccn(C)c(=O)c2)CC1
Percent Effect (30 µM): 5.552%

CCCS(=O)(=O)N1CCC(NC(=O)c2cc3ccccc3s2)CC1
Percent Effect (30.3 µM, […]): 22.53%

CCC(=O)N1CCC2(C=C(C(=O)N(C)C)c3ccccc32)CC1
Percent Effect (30.3 µM, […]): 92.12%

CCC(=O)N1CCC2(C=C(C(=O)N3CCCC3)c3ccccc32)CC1
Percent Effect (30.3 µM, […]): 11.1%

CC(C)N1CCC2(C=C(C(=O)N(C)C)c3ccccc32)CC1.O=C(O)C(F)(F)F
Percent Effect (30.3 µM, […]): -11.73%

CC(C)CN1CCC2(C=C(C(=O)N(C)C)c3ccccc32)CC1.O=C(O)C(F)(F)F
Percent Effect (30.3 µM, […]): 41.74%

CN1CCC2(C=C(C(=O)N(C)C)c3ccccc32)CC1
Percent Effect (30.3 µM, […]): 38.98%

CCN1CCC2(C=C(C(=O)N(C)C)c3ccccc32)CC1.O=C(O)C(F)(F)F
Percent Effect (30.3 µM, […]): 51.51%

CC(C)Cc1cc(CNc2nc(-c3cccnc3)nc3c2CNC3)no1
Percent Effect (30.3 µM, […]): 9.598%

O=C(c1cccnc1)N1CCN(CC2CC2)c2ncccc2C1
Percent Effect (30.3 µM, […]): 14.27%

O=C(c1ccoc1)N1CC[C@@H]2O[C@@H](COCc3ccccn3)CC[C@@H]21
Percent Effect (30.3 µM, […]): -30.2%

O=C(N1CCOCC1)N1CC[C@H]2[C@@H]1CCC(=O)N2c1ccccc1
Percent Effect (30.3 µM, […]): 31.55%

Cc1cc(N2CCC(N(C)C(=O)Nc3ccccc3)CC2)nc(C)n1
Percent Effect (30 µM, 30.03 µM): 11.78%

COc1ccccc1-c1ccccc1CC1(C(=O)O)CCNCC1
Percent Effect (30.3 µM, […]): -31.14%

CO[C@@H]1CCN(C(=O)c2cc(C)on2)C[C@@H]1Cc1ccccc1
Percent Effect (30.3 µM, […]): 52.23%

COc1cccc(CN2C[C@@H]3COC[C@]3(CNC(=O)C3CC3)C2)c1.O=C(O)C(F)(F)F
Percent Effect (30.3 µM, […]): 43.72%

CN(C)c1ccc(C(=O)N2CCC(c3cc4ncccc4[nH]3)CC2)cc1
Percent Effect (30.3 µM, […]): -1.505%

COc1cc(C#N)ccc1OC12CCCN(CC1)C2 (centres undefined)
Percent Effect (30.3 µM, […]): 20.92%

CCn1nccc1CN(C)C(=O)Cn1cc2c(n1)c(C)nn2CC
Percent Effect (30.3 µM, […]): 72.98%

NC(=O)C1CCN(S(=O)(=O)c2cnn(-c3ccccc3)c2)CC1
Percent Effect (30.3 µM, […]): 68.11%

CN1C[C@@H](C(=O)N2CCOCC2)[C@@]2(CCc3ccccc3C(=O)N2)C1
Percent Effect (30.3 µM, […]): 0.0295%
